The text below walks through data of PubChem BioAssay (NCATS).

Assay [1] concerns the target Lysosomal acid glucosylceramidase (Homo sapiens) (UniProt P04062). Description: Glucocerebrosidase-p2 (AID 348; in the data active = potency below about 10 µM; also: potency is read from the fitted curve at half-maximal effect). Particulars: purified GBA, blue fluorogenic substrate, 40 min. In short, it runs like this: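 Normal human glucocerebrosidase (0.2 nM) with blue fluorogenic substrate (80 uM final) in citrate/phosphate pH 5.9 with 10mM sodium taurocholate, 0.01% tween-20; 40 min RT, NaOH/glycine stop; fluorescence Ex 365/Em 440; AC50 from a titration from 0.6 nM upwards.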

The nature of assay [2]: AP1 Signaling Pathway (AID 357; active = well fitted curve in either direction with a large enough effect, not every such curve was filed as active; also: % is scaled to controls: 0 for no effect and ±100 for the full control effect). Particulars: ME-180 AP-1-bla reporter, EGF-induced, beta-lactamase ratio, 5 h; at 7.69 µM (top of the series) unless noted. In short, it runs like this: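 Cells are seeded overnight, exposed to compound titrations and an EC50 level of EGF for 5 hours at 37 °C, then loaded with CCF4 dye for 2.5 hours. Beta-lactamase activity under the AP-1 element is read as a blue/green ratio.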

Assay [3] deals with Cytochrome P450 1A2 (Homo sapiens) (UniProt P05177). Description: p450-cyp1a2 (AID 410; calls by dose curve; also: potency is read from the fitted curve at half-maximal effect). Particulars: recombinant CYP1A2, luciferin-ME demethylation, luminescence; series mostly up to 57 µM. The gist of the method: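 O-Demethylation of luciferin 6' methyl ether by human CYP1A2 is monitored as luciferase luminescence. Substrate sits at Km (100uM); enzyme is 20nM. Values are scaled to 57 uM furafylline as maximal inhibition.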

The target of assay [4] is Glucocorticoid receptor (Homo sapiens) (UniProt P04150). Description: GR-GFP Redistribution (AID 450;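 active = compounds whose dose series gives a full or clear partial fitted curve of increased nuclear translocation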; also: potency is read from the fitted curve at half-maximal effect). Particulars: U2OS GR-GFP nuclear translocation, laser cytometry, 2 h.
Assay [5] has the same target. Description: GR-EFC Redistribution (AID 451; calls by dose curve; also: potency is read from the fitted curve at half-maximal effect). Particulars: CHO-K1 GR-EFC translocation, beta-gal luminescence, 2 h. The gist of the method:
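Translocation of GR-ED fusion to nuclear EA restores b-gal, read by luminescence after 1 h room-temperature detection. Engineered CHO-K1 biosensor cells, 1,000/well, exposed 2 h at 37 C to titrations up to 46 uM final.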

In assay [6] the target is Mitogen-activated protein kinase 10 (Mus musculus) (UniProt Q61831). Description: JNK3 AlphaScreen Assay (AID 530; active = well fitted curve in either direction with a large enough effect, not every such curve was filed as active;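 also: kinase came from lysate of stimulated human HepG2 cells; signal reports phosphorylation of biotinylated GST-cJun 1-79 at Ser73 with 10 µM ATP; % is scaled to controls: 0 for no effect and ±100 for the full control effect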). Particulars: JNK3 lysate, c-Jun phosphorylation; series mostly up to 57.1 µM. In short, it runs like this:
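qHTS titrations with 15 min compound pre-incubation before adding ATP (10 uM final). Read-out: AlphaScreen of Ser73-phosphorylated biotin-GST-cJun using HepG2 lysate JNK3 activated by IL-1β and TNFα.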
Background: Alpha assays give light when donor and acceptor beads are brought close together.

Assay [7] addresses Dual specificity protein kinase CLK4 (Homo sapiens) (UniProt Q9HAZ1). Description: qHTS Assay for Inhibitors of CDC-like Kinase 4 (Kinase-Glo Assay) (AID 1770). Also: nearly all actives have a fitted effect of over 65% in size. Also: potency is read from the fitted curve at half-maximal effect. Particulars: recombinant Clk4, Kinase-Glo ATP depletion luminescence; series mostly up to 66.7 µM. The gist of the method: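 Readout: Kinase-Glo luminescence from ATP left after a 4.5 h room-temperature reaction of 25 nM Clk4 with 100 uM RS peptide and 1 uM ATP (final). Buffer: 25 mM Tris pH 7.5, 10 mM MgCl2.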
(In qHTS, concentration-response curves come from the screen itself.)

The target is the same in assay [8]. Description: qHTS Assay for Inhibitors of CDC-like Kinase 4 (ADP-Glo Assay) (AID 1771). Also: nearly all actives have a fitted effect of over 70% in size. Also: potency is read from the fitted curve at half-maximal effect. Particulars: recombinant CLK4, ADP-Glo luminescence; series mostly up to 80 µM. In short, it runs like this:
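Compounds are pin-transferred onto substrate mix (100 uM RS peptide, 1 uM ATP), then 25 nM Clk4 is added. After 1 hr at room temperature, ADP-Glo reagent runs 45 min, detection reagent 30 min, then luminescence is read.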

The target is the same in assay [9]. Description: qHTS Assay for Inhibitors of CDC-like Kinase 4 (ADP-FP Assay) (AID 1795). Also: nearly all actives have a fitted effect of over 60% in size. Also: potency is read from the fitted curve at half-maximal effect. Particulars: Transcreener ADP fluorescence polarization; series mostly up to 50 µM. The gist of the method:
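FP readout: Orange Transcreener ADP2 tracer (4 nM) plus ADP antibody, read after 30 min at room temperature. Kinase step: 6.25 nM Clk4, 100 uM RS peptide, 1 uM ATP, pH 7.5, 1 h.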

The target of assay [10] is Ubiquitin carboxyl-terminal hydrolase 1 (Homo sapiens) (UniProt O94782). Description: Inhibitors of USP1/UAF1: Pilot qHTS (AID 504865).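 Also: rhodamine fluorescence freed from ubiquitin-rhodamine substrate followed over time; top concentration of the series differs between compounds; % is scaled to controls: 0 for no effect and ±100 for the full control effect; nearly all actives have a fitted effect of over 35% in size.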 Particulars: purified USP1/UAF1, Ub-rhodamine cleavage fluorescence; series mostly up to 54.9 µM. The gist of the method: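 1nM USP1/UAF1 + cpd, 15 min RT; start w/ Ub-Rho 150nM final; kinetic FL 480/540 nm, 6 reads q60 s. Buffer 50mM HEPES pH 7.8, 0.5mM EDTA, 1mM TCEP, 0.01% Tween-20, 0.1 mg/ml BSA.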

The nature of assay [11]: Primary qHTS for small molecule stabilizers of the endoplasmic reticulum resident proteome: Secreted ER Calcium Modulated Protein (SERCaMP) assay (AID 1508630). Also: % is scaled to controls: 0 for no effect and ±100 for the full control effect. Particulars: SH-SY5Y GLuc-SERCaMP (Gaussia luciferase released on ER calcium loss) secretion, thapsigargin, luminescence; series mostly up to 38.4 µM. In short, it runs like this:
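The SH-SY5Y reporter protocol was run at 3 concentrations up to 38.3 uM (primary) or 11 concentrations (follow-up): 16 h compound, 100 nM thapsigargin for 4 h, then extracellular luciferase luminescence.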

The nature of assay [12]: Stat Signaling Pathway (AID 446; active = well fitted curve in either direction with a large enough effect, not every such curve was filed as active;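 also: ME-180 cervical cancer cells given 40 pM IL-6 alongside compound; SIE-controlled beta-lactamase reporter measured as 460/530 nm FRET emission ratio; % is scaled to controls: 0 for no effect and ±100 for the full control effect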). Particulars: ME-180 SIE beta-lactamase reporter, IL-6 stimulated, 5 h; at 7.69 µM (top of the series) unless noted. The gist of the method: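 Emission at 460 and 530 nm (excitation 405 nm) reports SIE-controlled beta-lactamase in ME-180 cells. Cells received compound with 40 pM IL-6 for 5 hrs at 37 C; data scaled between 300 pM IL-6 and 125 nM JAK-inhibitor controls.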

The target of assay [13] is Cytochrome P450 3A4 (Homo sapiens) (UniProt P08684). Description: qHTS Assay for Inhibitors and Substrates of Cytochrome P450 3A4 (AID 884). Also: potency is read from the fitted curve at half-maximal effect; nearly all actives have a fitted effect of over 50% in size. Particulars: recombinant CYP3A4, Luciferin-PPXE luminescence; series mostly up to 57.1 µM. The gist of the method:
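Luminescent readout of luciferin produced by CYP3A4 (20 nM) dealkylation of Luciferin-PPXE, 25 uM (its KM). NADPH-driven reaction ran 60 min at RT after 10 min compound preincubation; data scaled to 57 uM ketoconazole as 100% inhibition.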

Assay [14] has the same target. Description: qHTS Assay for Activators of Cytochrome P450 3A4 (AID 885). Also: nearly all actives have a fitted effect of over 65% in size. Particulars: recombinant CYP3A4, Luciferin-PPXE luminescence, 60 min; series mostly up to 57.1 µM. In short, it runs like this:
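Activators are scored by enhanced luminescence from CYP3A4 conversion of luciferin-PPXE (25uM, equal to KM) to luciferin, after 60 min at RT with an NADPH-regenerating system.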

The target in assay [15] is Cytochrome P450 2D6 (Homo sapiens) (UniProt P10635). Description: qHTS Assay for Inhibitors and Substrates of Cytochrome P450 2D6 (AID 891). Also: potency is read from the fitted curve at half-maximal effect; nearly all actives have a fitted effect of over 60% in size. Particulars: recombinant CYP2D6, luciferin-ME EGE luminescence; series mostly up to 57.1 µM. The gist of the method:
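Luminescent read-out of luciferin formed by 5 nM human CYP2D6 demethylating 30 uM Luciferin-ME EGE (Km level) over 60 min at room temperature after NADPH regeneration addition. Data normalized to full inhibition by 1.43 uM quinidine.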

Assay [16] can be described thus: qHTS Assay for Identification of Small Molecule Agonists for Hypoxia Response Element Signaling Pathway (AID 914; active = well fitted activation curve with a large enough effect in the signal ratio, with a control signal flat, not every such curve was filed as active; the % refers to the signal ratio; also: % of control where 0% means no effect). Particulars: ME-180 (cervical carcinoma) HRE-bla reporter, beta-lactamase ratio, CoCl2, 17 h; activation: hits give high values. The gist of the method:
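Reporter activity (beta-lactamase, CCF4 460nm/530nm ratio) in HRE-bla ME-180 cells is recorded after 17 h compound exposure with EC50 CoCl2 at 37 degrees Celsius. AC50 values come from titration data.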

The nature of assay [17]: NFAT Signaling Pathway (AID 444; active = well fitted curve in either direction with a large enough effect, not every such curve was filed as active). Particulars: Jurkat NFAT-bla M1, carbachol, beta-lactamase ratio, 5 h; at 7.69 µM (top of the series) unless noted. In short, it runs like this:
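Read-out: CCF4 FRET ratio (460 nm/530 nm) after 1 h RT dye loading, used for %activity and AC50 from titration series. Cells: Jurkat NFAT-β-lactamase/M1 line, treated with compound plus 1 uM carbachol for 5 h, 37 °C.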

The target in assay [18] is 3',5'-cyclic-AMP phosphodiesterase 4B (Homo sapiens) (UniProt Q07343). Description: qHTS Assay for Inhibitors of PDE-IV (AID 607; active = well fitted activation curve with a large enough effect in the main read-out, with a control signal flat, not every such curve was filed as active; also: % of control where 0% means no effect). Particulars: HEK293 ACTOne CNG channel cells, membrane potential fluorescence; series mostly up to 22.9 µM. In short, it runs like this: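 The readout is membrane depolarisation from a cAMP-sensing CNG channel, detected with a potential dye at ex 535/em 590. Cells were HEK293-derived (endogenous PDE-IV) at 1000 cells/well, titrated up to 22.9 uM final.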

Unmarked numbers belong to inactive results. Inconclusive results are not listed. Activity calls are given as the source filed them. Unless noted, calls follow the shape of the dose curve; as a rule, active = well fitted curve in the direction sought with a large enough effect; inconclusive = small, poorly fitted or top-dose-only effect, or another doubt; inactive = no such curve, though single readings can be large; an effect the other way counts as inactive or inconclusive. A value given as a limit tells only on which side of the number the result lay.

Ubiquitin carboxyl-terminal hydrolase 1 (Homo sapiens), sequence (O94782 whole entry, looked up): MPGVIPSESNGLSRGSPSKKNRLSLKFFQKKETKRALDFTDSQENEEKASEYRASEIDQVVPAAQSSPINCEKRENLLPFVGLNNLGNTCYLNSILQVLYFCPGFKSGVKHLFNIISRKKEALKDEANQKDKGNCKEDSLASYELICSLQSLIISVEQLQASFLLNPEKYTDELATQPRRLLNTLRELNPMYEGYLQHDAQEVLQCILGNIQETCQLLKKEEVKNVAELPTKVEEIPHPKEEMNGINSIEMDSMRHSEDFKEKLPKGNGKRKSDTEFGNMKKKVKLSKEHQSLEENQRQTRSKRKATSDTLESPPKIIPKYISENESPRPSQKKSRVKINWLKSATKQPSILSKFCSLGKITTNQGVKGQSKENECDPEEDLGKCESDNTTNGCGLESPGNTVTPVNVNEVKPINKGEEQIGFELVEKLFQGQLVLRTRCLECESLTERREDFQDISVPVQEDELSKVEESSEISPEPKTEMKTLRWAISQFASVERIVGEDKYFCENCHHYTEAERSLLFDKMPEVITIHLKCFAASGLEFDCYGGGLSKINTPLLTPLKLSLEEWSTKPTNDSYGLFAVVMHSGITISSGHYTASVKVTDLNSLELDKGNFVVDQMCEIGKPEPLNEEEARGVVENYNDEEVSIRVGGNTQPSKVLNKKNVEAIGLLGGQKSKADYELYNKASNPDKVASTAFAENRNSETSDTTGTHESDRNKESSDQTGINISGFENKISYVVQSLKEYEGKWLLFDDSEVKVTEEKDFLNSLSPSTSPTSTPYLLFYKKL
Lysosomal acid glucosylceramidase (Homo sapiens), sequence (P04062 whole entry, looked up): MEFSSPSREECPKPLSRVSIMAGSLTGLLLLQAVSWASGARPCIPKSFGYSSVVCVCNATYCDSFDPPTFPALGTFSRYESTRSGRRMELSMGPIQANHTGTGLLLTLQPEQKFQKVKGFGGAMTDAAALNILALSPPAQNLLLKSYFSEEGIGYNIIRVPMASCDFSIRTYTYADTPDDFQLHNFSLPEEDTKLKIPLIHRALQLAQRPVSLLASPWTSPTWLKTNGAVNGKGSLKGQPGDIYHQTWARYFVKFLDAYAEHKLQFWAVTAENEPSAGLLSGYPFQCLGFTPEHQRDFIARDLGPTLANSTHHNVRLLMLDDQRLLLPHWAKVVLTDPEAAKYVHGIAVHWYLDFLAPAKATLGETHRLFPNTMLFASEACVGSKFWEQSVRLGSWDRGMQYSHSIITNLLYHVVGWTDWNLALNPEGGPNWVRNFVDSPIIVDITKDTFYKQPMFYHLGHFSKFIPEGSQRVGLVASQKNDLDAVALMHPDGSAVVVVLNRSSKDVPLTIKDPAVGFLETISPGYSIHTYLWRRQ
Cytochrome P450 1A2 (Homo sapiens), sequence (P05177 whole entry, looked up): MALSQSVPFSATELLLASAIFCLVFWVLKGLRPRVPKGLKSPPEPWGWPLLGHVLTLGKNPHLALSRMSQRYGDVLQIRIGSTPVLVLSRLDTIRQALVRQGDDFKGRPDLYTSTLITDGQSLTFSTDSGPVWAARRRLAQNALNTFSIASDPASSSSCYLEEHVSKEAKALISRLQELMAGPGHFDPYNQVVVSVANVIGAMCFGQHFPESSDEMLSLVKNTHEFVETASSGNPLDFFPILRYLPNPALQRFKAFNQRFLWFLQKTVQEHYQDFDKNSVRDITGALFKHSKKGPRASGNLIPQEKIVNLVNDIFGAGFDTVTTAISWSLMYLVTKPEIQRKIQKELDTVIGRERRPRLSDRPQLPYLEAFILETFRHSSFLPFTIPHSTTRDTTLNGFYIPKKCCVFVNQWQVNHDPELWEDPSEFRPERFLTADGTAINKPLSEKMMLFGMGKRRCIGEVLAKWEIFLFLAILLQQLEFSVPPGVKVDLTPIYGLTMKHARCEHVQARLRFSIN
Dual specificity protein kinase CLK4 (Homo sapiens), sequence (Q9HAZ1 whole entry, looked up): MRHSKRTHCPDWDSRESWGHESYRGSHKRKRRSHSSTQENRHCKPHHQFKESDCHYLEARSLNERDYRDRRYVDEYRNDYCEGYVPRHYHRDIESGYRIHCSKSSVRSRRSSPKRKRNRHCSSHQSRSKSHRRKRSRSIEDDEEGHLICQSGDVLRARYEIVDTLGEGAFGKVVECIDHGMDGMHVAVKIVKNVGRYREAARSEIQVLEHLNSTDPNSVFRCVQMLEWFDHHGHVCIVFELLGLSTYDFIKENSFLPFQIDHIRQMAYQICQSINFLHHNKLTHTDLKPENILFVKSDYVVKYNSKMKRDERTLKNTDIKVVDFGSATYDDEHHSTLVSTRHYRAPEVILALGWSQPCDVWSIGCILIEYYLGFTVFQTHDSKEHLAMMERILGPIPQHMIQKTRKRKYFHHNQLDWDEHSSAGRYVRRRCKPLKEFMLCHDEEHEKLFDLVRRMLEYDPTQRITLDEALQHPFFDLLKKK
Cytochrome P450 3A4 (Homo sapiens), sequence (P08684 whole entry, looked up): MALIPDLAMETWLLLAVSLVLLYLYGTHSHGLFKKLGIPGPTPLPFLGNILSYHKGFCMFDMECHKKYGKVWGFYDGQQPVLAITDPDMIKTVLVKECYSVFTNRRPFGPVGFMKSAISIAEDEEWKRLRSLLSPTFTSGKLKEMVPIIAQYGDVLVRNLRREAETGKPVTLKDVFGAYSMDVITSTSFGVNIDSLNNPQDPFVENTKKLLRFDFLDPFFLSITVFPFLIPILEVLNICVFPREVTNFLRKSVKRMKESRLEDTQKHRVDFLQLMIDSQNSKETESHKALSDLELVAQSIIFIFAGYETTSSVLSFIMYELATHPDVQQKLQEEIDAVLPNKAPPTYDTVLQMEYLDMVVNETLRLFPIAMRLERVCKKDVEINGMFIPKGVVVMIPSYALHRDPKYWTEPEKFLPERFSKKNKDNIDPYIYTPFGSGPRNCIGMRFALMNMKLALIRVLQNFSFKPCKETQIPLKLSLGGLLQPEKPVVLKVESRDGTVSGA
Glucocorticoid receptor (Homo sapiens), sequence (P04150 whole entry, looked up): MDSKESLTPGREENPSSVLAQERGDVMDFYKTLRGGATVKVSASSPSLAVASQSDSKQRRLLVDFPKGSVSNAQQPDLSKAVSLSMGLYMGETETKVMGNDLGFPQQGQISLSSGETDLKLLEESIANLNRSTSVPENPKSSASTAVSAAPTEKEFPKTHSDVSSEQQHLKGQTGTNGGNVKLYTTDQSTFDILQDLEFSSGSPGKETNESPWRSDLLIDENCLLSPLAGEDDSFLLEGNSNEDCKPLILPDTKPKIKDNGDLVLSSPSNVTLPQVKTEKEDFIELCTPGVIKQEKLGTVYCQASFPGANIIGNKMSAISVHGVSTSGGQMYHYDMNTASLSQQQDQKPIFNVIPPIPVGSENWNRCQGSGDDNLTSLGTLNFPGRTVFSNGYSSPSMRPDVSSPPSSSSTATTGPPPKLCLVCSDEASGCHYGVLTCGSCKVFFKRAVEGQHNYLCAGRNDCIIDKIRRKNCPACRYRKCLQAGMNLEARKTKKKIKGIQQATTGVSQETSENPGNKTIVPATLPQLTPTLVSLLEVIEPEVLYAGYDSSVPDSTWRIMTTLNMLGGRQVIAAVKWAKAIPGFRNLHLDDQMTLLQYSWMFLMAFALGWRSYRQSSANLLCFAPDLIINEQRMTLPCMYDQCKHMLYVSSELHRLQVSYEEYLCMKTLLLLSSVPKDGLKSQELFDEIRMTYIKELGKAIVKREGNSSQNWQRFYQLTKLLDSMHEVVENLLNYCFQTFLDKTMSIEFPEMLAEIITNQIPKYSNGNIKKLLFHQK
3',5'-cyclic-AMP phosphodiesterase 4B (Homo sapiens), sequence (Q07343 whole entry, looked up): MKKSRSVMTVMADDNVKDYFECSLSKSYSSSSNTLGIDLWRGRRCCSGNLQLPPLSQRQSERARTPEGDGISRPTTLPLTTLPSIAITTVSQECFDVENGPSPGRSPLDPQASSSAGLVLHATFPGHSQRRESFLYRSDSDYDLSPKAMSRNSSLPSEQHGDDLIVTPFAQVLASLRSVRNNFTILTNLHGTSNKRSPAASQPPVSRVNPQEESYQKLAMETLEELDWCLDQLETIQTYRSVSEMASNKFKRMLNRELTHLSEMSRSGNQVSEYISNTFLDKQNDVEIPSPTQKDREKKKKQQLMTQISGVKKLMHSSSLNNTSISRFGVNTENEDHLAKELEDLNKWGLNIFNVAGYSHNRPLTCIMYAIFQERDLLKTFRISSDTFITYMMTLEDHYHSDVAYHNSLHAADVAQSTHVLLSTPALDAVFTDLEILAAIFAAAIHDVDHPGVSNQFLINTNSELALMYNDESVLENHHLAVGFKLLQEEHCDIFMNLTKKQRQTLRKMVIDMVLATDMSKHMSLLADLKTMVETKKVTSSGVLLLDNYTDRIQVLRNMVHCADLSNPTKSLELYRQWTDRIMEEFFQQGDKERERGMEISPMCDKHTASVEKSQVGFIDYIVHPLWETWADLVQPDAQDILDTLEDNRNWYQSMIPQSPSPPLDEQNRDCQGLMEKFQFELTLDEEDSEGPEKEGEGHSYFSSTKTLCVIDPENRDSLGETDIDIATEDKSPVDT
Cytochrome P450 2D6 (Homo sapiens), sequence (P10635 whole entry, looked up): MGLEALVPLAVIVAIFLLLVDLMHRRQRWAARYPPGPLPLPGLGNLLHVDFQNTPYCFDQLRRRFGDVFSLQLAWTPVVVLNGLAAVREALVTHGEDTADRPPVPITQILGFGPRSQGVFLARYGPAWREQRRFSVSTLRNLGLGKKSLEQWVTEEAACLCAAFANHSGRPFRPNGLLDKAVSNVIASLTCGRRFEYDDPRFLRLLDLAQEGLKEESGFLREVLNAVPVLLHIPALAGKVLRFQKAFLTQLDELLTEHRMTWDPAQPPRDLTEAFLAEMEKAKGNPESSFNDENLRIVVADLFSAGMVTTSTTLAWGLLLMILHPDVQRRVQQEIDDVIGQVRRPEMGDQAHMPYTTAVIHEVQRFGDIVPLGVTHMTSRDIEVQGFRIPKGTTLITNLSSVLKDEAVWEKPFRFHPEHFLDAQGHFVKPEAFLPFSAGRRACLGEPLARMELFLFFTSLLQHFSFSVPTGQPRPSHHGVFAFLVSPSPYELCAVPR

On to `CN(C)c1ncc2nc(-c3ccccc3)c(=O)n(CCC#N)c2n1`, for which the Potency in assay [1] is over 11.4 µM; in [3] it was 1.58 µM (active); in assay [4], over 9.22 µM; in [5] it was over 46 µM. In assay [2], the activity change, negative = inhibition is -4.57%. Besides, the Potency result in assay [6], in assay [7], in assay [8], in assay [9] and in [10] was “inactive” in each case. In assay [11], the result was inactive.
Consider `Cc1cccc(CNc2ncncc2-c2ccccc2Cl)c1`, for which the Potency in assay [1] was over 11.4 µM; in assay [3] it was 3.16 µM (active); in assay [4], over 46 µM; in [5], over 46 µM; in assay [13], 0.199 µM (active); in assay [15] it was 2 µM (active). The activity change, negative = inhibition in [2] was -12.3%. In addition, the activity, negative = inhibition in assay [12] was -14.1%. The Potency result in assay [6], in assay [14], in assay [7], in [8], in assay [9] and in [10] was “inactive” throughout. Also, the activation in assay [16] is -10.3%. For the same compound, in [11], the result was inactive.
On to `COCCn1c(=O)c(-c2ccccc2)nc2cnc(N3CCOCC3)nc21`, for which the Potency in assay [1] was over 11.4 µM; in assay [4], over 9.22 µM; in assay [5], over 46 µM. Besides, the activity change, negative = inhibition in assay [2] was -10.7%; in [17] it was 18.3%. Moreover, the activity, negative = inhibition in assay [12] is -4.75%. Further, the Potency result in assay [6], in assay [18], in assay [7], in [8], in assay [9] and in assay [10] was “inactive” in each case. Besides, the outcome in [11] was inactive.
In the case of `Cn1c(=O)c(-c2ccc(F)cc2)nc2cnc(Nc3ccccc3)nc21`, the results for the Potency in assay [1], in assay [4] and in assay [5] were over 11.4 µM, over 9.22 µM and over 46 µM, respectively. The activity change, negative = inhibition was 4.86% in [2] and -9.42% in assay [17]. Moreover, in [12], the activity, negative = inhibition is -5.13%. The Potency result in [6], in [7], in assay [8], in assay [9] and in [10] was “inactive” throughout. In addition, the result in assay [11] was inactive.
For `COc1ccc(CNc2nc(-c3cccc(C#N)c3)nc3ccccc23)c(OC)c1`, the Potency in [1] is over 11.4 µM; in assay [3], 2.51 µM (active); in assay [4], over 46 µM; in [5], over 46 µM; in [13] it was 2.51 µM (active). In addition, the activity change, negative = inhibition in assay [2] is -19.2%. Also, in assay [12], the activity, negative = inhibition was -10.1%. The Potency result in assay [6], in assay [7], in assay [8], in assay [9] and in assay [10] was “inactive” in each case. Moreover, the result in assay [11] was inactive.
Turning to `c1ccc(CNc2ncnc3ccc(-c4ccoc4)cc23)cc1`, the Potency is over 11.4 µM in assay [1]; over 46 µM in [4]; over 46 µM in assay [5]; 14.1 µM (active) in assay [7]; 12.6 µM (active) in assay [8]; 12.6 µM (active) in assay [9]. The activity change, negative = inhibition in assay [2] is -25%; in assay [17], 11.4%. In assay [12], the activity, negative = inhibition is -19.6%. Further, the Potency entry in assay [6], in assay [18] and in [10] was “inactive” throughout. In addition, the result in assay [11] was inactive.
